# Screening results deposited in PubChem BioAssay by National Center for Advancing Translational Sciences (NCATS).
# Rab9 promoter act: qHTS Assay for Rab9 Promoter Activators. Huh7 Rab9 promoter-luciferase reporter, luminescence, 24 h. Potency, µM (doses to about 9.22 µM), for the others: top-dose activation, negative = inhibition, most hits filed as activators. 320,000 compounds, 2.8% hits; note: % of control where 0% means no effect; nearly all actives have a fitted effect of over 60% in size
#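 Huh7 reporter line, Rab9 promoter upstream of luciferase. Compound exposure 24 h at 37 °C in reduced-serum medium with 10% FBS. Read-out: luminescence.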
# ELG1 genotoxic: qHTS screen for small molecules that induce genotoxicity in human embryonic kidney (HEK293T) cells expressing luciferase-tagged ELG1; HEK293T ELG1-luciferase reporter, luminescence, 16 h; Potency, µM (highest dose often 46 µM), for the others: at the highest dose activity change, positive = activation, hits mostly activators; 330,000 compounds, 1.3% hits; note: % of control where 0% means no effect; nearly all actives have a fitted effect of over 60% in size
#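 16 hr compound incubation (37 °C, 5% CO2) of HEK293T cells carrying luciferase-tagged ELG1; luciferase then measured by ONE-Glo luminescence after 30 min at RT.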
# NPC1 prom act: qHTS Assay for NPC1 Promoter Activators; Huh7 NPC1 promoter luciferase reporter, 24 h; Potency, µM (top dose mostly 9.22 µM), inactives show at the highest dose activation, most hits filed as activators; 320,000 compounds, 2.4% hits; note: % of control where 0% means no effect; nearly all actives have a fitted effect of over 60% in size
#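 Luciferase expression driven by the NPC1 promoter was measured in stably transfected Huh7 cells after a 24 h compound incubation, using a luciferase reagent and a luminescence read.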
# Luc counter: Counterscreen for Luciferase (Kinase-Glo TM) Inhibition; 200,000 compounds, 0.28% hits; Potency, µM (top dose mostly 38.3 µM), without a hit: at the highest dose activity change, negative = inhibition, usual class: inhibitors; Kinase-Glo luciferase, ATP luminescence, 8 min; AID 1379, 2008; Luciferin 4-monooxygenase (Photuris pensylvanica), Q27757; note: % is set by controls: 0 for no effect and ±100 for the full control effect; nearly all actives have a fitted effect of over 60% in size
#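 Recombinant Kinase-Glo luciferase, 10 uM ATP (linear range), luciferin; imidazole pH 7.2 / KCl / MgCl2 / Tween / BSA buffer; 8 min RT; luminescence.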
# FLuc counter: qHTS profiling assay for firefly luciferase inhibitor/activator using purifed enzyme and Km concentrations of substrates (counterscreen for miR-21 project). Luciferin 4-monooxygenase (Photinus pyralis), P08659. purified FLuc, Km substrates, luminescence inhibition. Potency, µM (top dose mostly 57.5 µM), inactives show at the highest dose activity change, negative = inhibition, most hits filed as inhibitors. 360,000 compounds, 6.9% hits. AID 588342, 2011;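 note: plate controls were vehicle for no effect and reference inhibitor for full effect; nearly all actives have a fitted effect of over 55% in size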
# Target sequence (P08659 whole entry, looked up): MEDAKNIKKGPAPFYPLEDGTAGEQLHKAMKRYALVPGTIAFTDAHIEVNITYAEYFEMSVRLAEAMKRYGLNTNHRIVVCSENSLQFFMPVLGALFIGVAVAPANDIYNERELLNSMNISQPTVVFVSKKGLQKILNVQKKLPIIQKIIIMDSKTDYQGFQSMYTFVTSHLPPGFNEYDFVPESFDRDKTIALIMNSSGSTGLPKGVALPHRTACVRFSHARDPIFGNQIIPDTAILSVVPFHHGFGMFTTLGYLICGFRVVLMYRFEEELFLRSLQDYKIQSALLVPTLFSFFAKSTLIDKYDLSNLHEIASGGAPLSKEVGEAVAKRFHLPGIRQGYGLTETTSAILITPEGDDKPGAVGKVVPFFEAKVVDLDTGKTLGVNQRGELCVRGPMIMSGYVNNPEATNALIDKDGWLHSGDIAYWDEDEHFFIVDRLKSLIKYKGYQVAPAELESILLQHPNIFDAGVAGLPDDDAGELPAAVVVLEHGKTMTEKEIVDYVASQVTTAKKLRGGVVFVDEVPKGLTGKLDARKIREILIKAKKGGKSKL
#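 Biochemical qHTS of compounds, final roughly 60 µM downward over six points, against 10 nM purified firefly luciferase using Km concentrations of substrates (10 uM D-luciferin, 10 uM ATP) in Tris acetate pH 7.5 buffer; luminescence output.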
# SMN2 splice enh: qHTS Assay for Enhancers of SMN2 Splice Variant Expression; HEK293 SMN2-luciferase splicing reporter, luminescence, 30-36 h; Potency, µM (doses to about 46.1 µM), for inactives: at the top dose activity change, positive = activation, actives largely listed as activators; 210,000 compounds, 2.8% hits; AID 1458, 2008; note: % of control where 0% means no effect; nearly all actives have a fitted effect of over 55% in size
#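 HEK293 cells carry an SMN2 […]–luciferase reporter in which exon 7 inclusion puts luciferase in frame. Cells were plated 10-12 h before compound addition, then incubated 30-36 h at 37C. ONE-Glo luminescence was read; sodium butyrate at 4.5 mM final served as control.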
# * hit, by the source's call; u = inconclusive; x = not tested or not shown; [ ] = dose if it differs, or a comment. In the library only some 7.5% were active in any assay of this set; here they are far more common. Calls come from the whole dose curve; as a rule, active = well fitted curve in the direction sought with a large enough effect; inconclusive = small, poorly fitted or top-dose-only effect, or another doubt; inactive = no such curve, though single readings can be large; an effect the other way counts as inactive or inconclusive. Potency is the fitted concentration of half-maximal effect.
SMILES,Rab9 promoter act,ELG1 genotoxic,NPC1 prom act,Luc counter,FLuc counter,SMN2 splice enh
Nc1ccc(-c2nc3c(Cl)c(N)ccc3[nH]2)cc1,u,17%,u,-26%,12µM*,u
COc1ccc(CCNC(=O)c2csc3c2CCCCC3)c(OC)c1,x,x,x,x,-6%,u
O=C1Nc2cc(Cl)ccc2Oc2cc(Oc3ccccc3)ccc21,x,x,x,x,-7%,x
Cc1cc(OCCCSc2nc(-c3ccc(C(C)(C)C)cc3)nc3cc(=O)[nH]n23)ccc1Cl,x,x,x,x,-13%,x
COc1cccc(CNC(=O)C2CCCN(c3nn4cc(-c5ccc(C)cc5)nc4s3)C2)c1 (stereo not drawn),x,x,x,x,7.6µM*,x
CCCCNC(=O)c1ccccc1NC(=O)c1ccc2c(c1)OCO2,0%,-3%,0%,-2%,19µM*,11%
CCCCN(C)CCNC(=O)C1CCCN(S(=O)(=O)c2ccc3c(c2)oc(=O)n3C)C1 (stereo not drawn),x,x,x,x,3%,8%
Cc1cccc(N2CCN(c3cc(C)nc4c(-c5ccc(Cl)cc5)c(C)nn34)CC2C)c1 (stereo not drawn),x,x,x,x,1%,x
CCOc1ccc(NC(=O)C2CCCN(S(=O)(=O)c3ccc(Br)s3)C2)cc1 (stereo not drawn),x,x,x,x,-1%,13%
CC(C)(CO)NS(=O)(=O)c1ccc2c(c1)Cc1cc(S(=O)(=O)NC(C)(C)CO)ccc1-2,-1%,-2%,-7%,x,7%,x
COCCCNC(=S)N1CCN(C(c2ccccc2)c2ccccc2)CC1,0%,-4%,1%,x,2%,x
CCOc1ccc(/C=C(\C#N)C(=O)Nc2ccccn2)cc1,4%,0%,2%,x,3.4µM*,x
O=C(Oc1ccc2ccccc2c1Cl)N1CCCCCC1,0.56µM*,u,1.1µM*,-3%,1.1µM*,13µM*
COC(=O)CNC(=O)CNC(=O)c1nn(-c2ccc(OC)c(Cl)c2)c(=O)c2ccccc12,2%,-1%,-8%,3%,1%,-11%
CCOc1ccccc1NC(=O)c1nnn(CC(=O)Nc2ccc3c(c2)OCO3)c1N,-4%,3%,-2%,x,-18%,x
O=C(NCC1CCCN(C(=O)c2cscn2)C1)c1ccc(-c2ccccc2)cc1 (stereo not drawn),5%,5%,-2%,-1%,17µM*,x
COc1cc(/C=C/[N+](=O)[O-])ccc1OC(=O)c1cc2ccccc2oc1=O,10%,u,-18%,x,6µM*,x
CCOC(=O)c1oc2nc3c(cc2c1N)CCCC3,1.4µM*,u,1.4µM*,x,5.4µM*,x
COc1cc(C(=O)NCC(c2cccnc2)N2CCN(c3ccc(F)cc3)CC2)cc(OC)c1OC (stereo not drawn),-7%,-5%,0%,0%,-3%,-22%
Cc1ccc(N2C(S)=C(C#N)C(=O)NC2c2ccco2)cc1 (stereo not drawn),2%,9%,-4%,8%,u,7%
Nc1ccccc1Nc1ccccc1,0%[1.84 µM],-10%,-5%,4%,-6%,16%
CCOC(=O)/C(C#N)=C\c1ccc(CC)s1,-11%,u,25%,-3%,11µM*,-8%
Cc1cccc(NC(=S)NC(=O)c2oc3ccccc3c2C)n1,1.4µM*,u,1.3µM*,x,u,x
O=C(Nc1cccnc1)Nc1cc(Cl)cc(Cl)c1,-6%,-5%,-9%,0%,u,x
O=C(CSc1nc(=O)n(Cc2ccco2)c2c1CCC2)NCc1ccc(F)cc1,x,x,x,x,-17%,x
SMILES,Rab9 promoter act,ELG1 genotoxic,NPC1 prom act,Luc counter,FLuc counter,SMN2 splice enh
CCOc1ccc(C2NC(=O)C(C#N)=C(S)N2c2ccc(OC)cc2)cc1OC (stereo not drawn),3%,1%,3%,0%,21µM*,-6%
Cc1cccc(-c2nc3c(C#N)c[nH]n3c2NC2CCCCC2)c1,x,x,x,x,0%,x
Cc1ccc(C(=O)/C=C/c2ccc(-c3ccccc3[N+](=O)[O-])o2)cc1,17%,11%,u,-1%,19µM*,-1%
CC(C)NC(=O)c1nc2ccccc2s1,-2%,u,1%,-1%,u,x
COc1ccc(CN(C)C(=O)c2cc(S(=O)(=O)Nc3ccccc3F)ccc2C)c(OC)c1,6%,-8%,-1%,x,2%,x
COc1ccc(-c2csc(COC(=O)C(C)(C)C)n2)cc1,u,6%,24%,x,2.4µM*,x
O=C(NCc1ccccn1)Nc1cccc(NC(=O)NCc2ccccn2)c1,2%,u,-4%,-2%,u,u
CCOC(=O)N1CCC(NC(=O)c2cc(-c3ccc(OC)cc3)nc3ccccc23)CC1,10%,-4%,-1%,x,4.8µM*,x
CC(=O)N1N=C(c2cccc(NS(C)(=O)=O)c2)CC1c1ccc2c(c1)OCO2 (stereo not drawn),15%,0%,18%,x,u,x
O=C(c1ccco1)N1CCC2(CC1)CCN(C(c1ccccc1)c1ccccc1)CC2,x,x,x,-1%,x,-5%
Cc1cc(NC(=O)CN2C(=O)N(C)C3(CCCCC3)C2=O)ccc1Br,1%,0%,-3%,x,-2%,x
COc1ccc(C)cc1NC(=O)CCCN1C(=O)CN(C)C1=O,-2%,0%,1%,x,-4%,x
O=C(Nc1ccc(Cl)cc1C(F)(F)F)C(Sc1cccc[n+]1[O-])c1ccccc1 (stereo not drawn),-6%,0%,0%,3%,0%,5.6µM*
Cc1ccc(-c2cc(C(=O)N3CC(C)CC(C)C3)c3ccccc3n2)o1 (stereo not drawn),2%,-1%,1%,x,12µM*,x
CCOc1ccc(NC(=O)c2cc3ccccc3cc2OC)cc1,u,u,u,x,5.4µM*,x
Cn1c(=O)c2cn(-c3ccc4c(c3)OCCO4)cc2n(C)c1=O,u,11µM*,u,-4%,u,u
COc1ccc(C(=O)CNc2ccc(C)cc2C)cc1,36%,12%,23%,x,12µM*,x
CN(C1(C)CCS(=O)(=O)C1)S(=O)(=O)c1ccc2ccccc2c1 (stereo not drawn),-9%,0%,-6%,x,-1%,x
O=C(COC(=O)c1c2c(nc3ccccc13)/C(=C/c1ccco1)CC2)NC1CCCC1,27%,-2%,19%,-6%,5.4µM*,28%
Cc1ccc(CNc2nc(-c3ccco3)nn2C(=O)c2ccccc2[N+](=O)[O-])cc1,x,x,x,x,-9%,x
